Screens deposited in PubChem by several laboratories.
Only some compounds are listed: those with a hit (about 2.3% of all), similar ones and a draw of the others.
SENP6 block = SENP6 protease inhibition. Recombinant SENP6 catalytic domain, aminoluciferin luminescence. Q9GZR1. inhibition, % at 10 µM. 330,000 compounds, 1.8% hits;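 active = inhibition above about 50% at the single tested dose, limit read from the data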
HSP90 refold inh = blocks HSP90-mediated luciferase refolding in reticulocyte lysate; AID 1789; 290,000 compounds, 0.91% hits; Rabbit reticulocyte lysate, luciferase refolding luminescence, 3 h; inhibition, % at 5.6 µM;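 active = inhibition above the screen-wide mean plus 3 SD, computed separately per campaign, cut at about 16% in these data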;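 also: inhibitors lower the luminescence because luciferase stays unfolded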
SENP7 inh = SENP7 protease inhibition; Q9BQF6; recombinant SENP7, Z-RLRGG-aminoluciferin luminescence, 40 min; inhibition, % at 5 µM; 330,000 compounds, 1.5% hits; AID 434973;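 active = inhibition above about 50% at the single test dose, limit read from the data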
Target sequence (Q9BQF6 706-1050 limits assumed): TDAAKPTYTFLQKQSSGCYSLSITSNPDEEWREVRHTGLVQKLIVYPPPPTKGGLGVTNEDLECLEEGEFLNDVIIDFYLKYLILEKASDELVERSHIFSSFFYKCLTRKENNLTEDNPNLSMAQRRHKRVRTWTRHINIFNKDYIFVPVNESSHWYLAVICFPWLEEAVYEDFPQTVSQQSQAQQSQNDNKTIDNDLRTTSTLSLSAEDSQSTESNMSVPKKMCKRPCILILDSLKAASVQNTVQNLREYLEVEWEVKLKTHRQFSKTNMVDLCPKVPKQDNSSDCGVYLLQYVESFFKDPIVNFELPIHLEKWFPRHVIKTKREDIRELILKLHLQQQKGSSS
SENP8 block-1 = SENP8 protease inhibition | inhibition, % at 10 µM | 330,000 compounds, 1.2% hits | Q96LD8 | purified SENP8, Z-RLRGG-aminoluciferin cleavage, luminescence; in the data active = inhibition above about 50%
SENP8 block-2 = inhibitors of human SENP8 protease; AID 602440; inhibition, % at 20 µM; recombinant SENP8, Nedd8 substrate fluorescence; 360,000 compounds, 0.64% hits; Q96LD8; in the data active = inhibition mostly above about 40%, no sharp cut-off; inactive = mostly below about 27%
LGR2 antag = inhibitors of bursicon-induced Drosophila LGR2 receptor cAMP signaling | HEK293 LGR2, CRE-luciferase, bursicon-stimulated, 4 h | inhibition, % at 9.99 µM | 380,000 compounds, 0.35% hits | AID 720647;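 active = drop in luminescence signal, shown as inhibition above about 50% in the replicate tests, limit read from the data, passing the limit was not always enough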;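 also: agonist challenge used bursicon conditioned medium at about half maximal strength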
SENP8 conf = human SENP8 inhibition, confirmed | shares compounds with SENP7 inh | Recombinant SENP8, Z-RLRGG-aminoluciferin luminescence, 60 min | inhibition, % at 12.5 µM | 6,200 compounds, 40% hits;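 active = mean inhibition across replicates above about 50%, limit read from the data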
SENP6 conf = confirmation of human SENP6 protease inhibitors; AID 488915; inhibition, % at 12.5 µM; 6,200 compounds, 58% hits; shares compounds with SENP7 inh; recombinant SENP6, Z-RLRGG-aminoluciferin luminescence
SENP7 conf = confirmation of human SENP7 protease inhibitors; inhibition, % at 12.5 µM; recombinant SENP7, Z-RLRGG-aminoluciferin luminescence, 40 min; shares compounds with SENP7 inh; 6,200 compounds, 69% hits
Casp3 SENP sel = inhibits human caspase-3 in SENP selectivity test | shares compounds with SENP7 inh | purified caspase-3, Z-DEVD-aminoluciferin luminescence, 60 min | inhibition, % at 12.5 µM | 6,200 compounds, 60% hits;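 active = mean inhibition above about 50%, limit read from the data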
Target sequence (P42574 28-227 limits assumed): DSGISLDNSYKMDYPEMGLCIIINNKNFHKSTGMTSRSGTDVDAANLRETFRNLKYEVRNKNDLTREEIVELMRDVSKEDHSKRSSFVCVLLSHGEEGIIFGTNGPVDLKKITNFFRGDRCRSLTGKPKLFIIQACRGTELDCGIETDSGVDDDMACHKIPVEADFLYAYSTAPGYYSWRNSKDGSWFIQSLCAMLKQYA
SENP luc ctr = luminescence interference (SENP counter-screen); inhibition, % at 12.5 µM; AID 488919; Pre-incubated SENP8/Z-RLRGG-aminoluciferin, luciferase luminescence interference; shares compounds with SENP7 inh; 6,200 compounds, 39% hits;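 active = mean inhibition above about 50% when retested at one dose, limit read from the data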
Large screens that a line does not name were inactive (follow-up assays come after a bar, where shown).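 The calls were made as follows, unless noted: active = mean inhibition above about 50% in the one-dose retest (limit read from the data); inactive = the rest.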

COc1ccc(-c2cc(-c3ccccc3)n[nH]2)c(O)c1	SENP6 block 68.3, SENP7 inh 64.9, SENP8 block-1 65.7 | SENP8 conf 73.7 | SENP6 conf 71.9 | SENP7 conf 89.7 | Casp3 SENP sel inactive | SENP luc ctr 71.7
O=C(c1ccc(COc2ccc(Cl)cc2)cc1)N1CCCCC1	SENP6 block 87, SENP7 inh 75, SENP8 block-1 63 | SENP8 conf 81 | SENP6 conf 78 | SENP7 conf 91 | Casp3 SENP sel 60 | SENP luc ctr 66
Cc1ccc([C@@H]2C[C@H]3CN(Cc4cccc(Cl)c4)C(=O)[C@]34CCCN24)o1	SENP6 block 63.7 | SENP8 conf inactive | SENP6 conf inactive | SENP7 conf inactive | Casp3 SENP sel inactive | SENP luc ctr inactive
C=CCN=c1scc(-c2ccc(F)cc2)n1/N=C/c1ccccn1	none
COc1cccc(NC(=O)N[C@H]2C=C[C@H](CC(=O)Nc3ccccc3)O[C@H]2CO)c1	none (no result: SENP6 block, HSP90 refold inh, SENP7 inh, SENP8 block-1, SENP8 block-2)
O=c1[nH]c(C(Cl)(Cl)Cl)nc2ccc3ccccc3c12	SENP6 block 88, SENP8 block-1 74 | SENP8 conf inactive | SENP6 conf 71 | SENP7 conf 80 | Casp3 SENP sel 60 | SENP luc ctr inactive
O=C(O)c1cccc(COc2cccc3ccccc23)c1	SENP6 block 97, SENP7 inh 96, SENP8 block-1 97 (no result: HSP90 refold inh, LGR2 antag) | SENP8 conf 98 | SENP6 conf 100 | SENP7 conf 103 | Casp3 SENP sel 84 | SENP luc ctr 99
Cn1ncc([N+](=O)[O-])c1C(=O)Nc1ccc2c(c1)OCCO2	none (no result: LGR2 antag)
C[C@H]1CN([C@@H](C)CO)C(=O)c2cc(NC(=O)Nc3cccc4ccccc34)ccc2O[C@@H]1CN(C)S(=O)(=O)c1ccc(F)cc1	none (no result: SENP6 block, HSP90 refold inh, SENP7 inh, SENP8 block-1, SENP8 block-2)
O=C(C[C@@H]1C[C@@H]2c3cc(NC(=O)c4ccc5c(c4)OCO5)ccc3O[C@@H]2[C@@H](CO)O1)NC1CCCC1	none (no result: SENP6 block, HSP90 refold inh, SENP7 inh, SENP8 block-1, SENP8 block-2)
Cn1nnc(NC(=O)c2cccc(F)c2)n1	SENP6 block 51 (no result: LGR2 antag) | SENP8 conf inactive | SENP6 conf inactive | SENP7 conf inactive | Casp3 SENP sel inactive | SENP luc ctr inactive
CSc1nnc(C)c(/C=C/Nc2ccc(F)cc2F)n1	none
COc1cccc(NC(=O)N[C@@H]2CC[C@@H](CC(=O)NCc3ccncn3)O[C@@H]2CO)c1	none (no result: SENP6 block, HSP90 refold inh, SENP7 inh, SENP8 block-1, SENP8 block-2)
O=C(Nc1ccc(NC(=O)c2cc3ccccc3o2)cc1)c1ccco1	none
O=C(COC(=O)c1ccc([N+](=O)[O-])s1)Nc1ncc(C(F)(F)F)cc1Cl	SENP6 block 71 | SENP8 conf inactive | SENP6 conf 84 | SENP7 conf inactive | Casp3 SENP sel inactive | SENP luc ctr inactive
C(#Cc1ccc2c(c1)COc1c3ccccc3nn1-2)c1ccccc1	SENP6 block 76, SENP7 inh 61, SENP8 block-1 74 (no result: HSP90 refold inh) | SENP8 conf inactive | SENP6 conf inactive | SENP7 conf 57 | Casp3 SENP sel inactive | SENP luc ctr inactive
Oc1c(Br)cc(Br)cc1C=Nc1cccnc1	SENP6 block 55 | SENP8 conf inactive | SENP6 conf inactive | SENP7 conf inactive | Casp3 SENP sel inactive | SENP luc ctr inactive
COC(=O)c1ccc(OC(=O)c2ccco2)cc1	none (no result: LGR2 antag)
O=C(Cc1cccnc1)N1CC(=O)N2[C@H](CO)[C@H](c3ccc(C#CC4CCCC4)cc3)[C@H]2C1	none (no result: SENP6 block, HSP90 refold inh, SENP7 inh, SENP8 block-1, SENP8 block-2)
